# Source: PubChem BioAssay (National Center for Advancing Translational Sciences (NCATS))
# Most compounds without a hit are left out; they make up all but 3% or so of the library.
# SNCA expr inhib: SNCA gene expression inhibition | HEK-293 SNCA-luciferase knock-in, luminescence, 24 h | Potency, µM (top dose mostly 57.2 µM), for inactives: at the highest dose activity change, negative = inhibition, usual class: inhibitors | hit rate 0.17% among 140,000 | AID 1671194;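 also: potency is read from the fitted curve at half-maximal effect; plate controls were DMSO cells for no effect and cell-free wells for full effect; nearly all actives have a fitted effect of over 45% in size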
# SNCA viab count: counter-screen for SNCA expression inhibitors: cell viability | HEK-293-SNCA-luc viability, GF-AFC fluorescence, 24 h | Potency, µM (highest dose often 57.1 µM), without a hit: top-dose activity change, negative = cytotoxicity, most hits filed as cytotoxic | hit rate 0.12% among 150,000;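 also: potency is read from the fitted curve at half-maximal effect; 0% = DMSO-treated cells and -100% = medium-only wells without cells; nearly all actives have a fitted effect of over 30% in size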
#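 HEK-293-SNCA-luc cells (1500/well) plated 24 h, then exposed 24 h to a dilution series; GF-AFC added 30 min at 37C, fluorescence 405/540 nm; normalised to medium-only and DMSO wells, Hill fit.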
# IP6K1 inhibitor: inhibitors of human IP6K1; IP6K1 kinase, ADP-Glo luminescence, 2 h; stronger effect = lower value; activity change, % (series mostly up to about 58 µM); hit rate 0.81% among 140,000; in the data active = activity change below about -25%; also: % is scaled to controls: 0 for no effect and ±100 for the full control effect
#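 ADP-Glo luminescence measures ADP made by human IP6K1 during a 2 h RT reaction with ATP/IP6 (mix at 1.3 mM/130 uM); top library doses 57.5 and 19.1 uM final.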
# KDM5B inh: blocks human KDM5B histone demethylase activity | Q9UGL1 | KDM5B demethylase, FDH-coupled NADH fluorescence (FDH is formaldehyde dehydrogenase) | Potency, µM (top dose mostly 57.7 µM), actives largely listed as inhibitors | hit rate 2.6% among 220,000 | AID 1347165; also: potency is read from the fitted curve at half-maximal effect; 0% is about no effect; nearly all actives have a fitted effect of over 70% in size
#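 KDM5BΔAP (200 nM final) in 50 mM HEPES pH 7.5, 0.01% Tween-20 was preincubated 10 min at RT with compound over a concentration range. Substrate mix (H3K4me3 12.5 µM, α-KG 25 µM, Fe²⁺, ascorbate, NAD⁺, FDH) was added, and NADH fluorescence change over 30 min gave dose-response curves.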
# Active calls of the source: *; i = inactive; ? = inconclusive; nt = no result given; [ ] = remark or other dose. Unless noted, calls follow the shape of the dose curve; as a rule, active = well fitted curve in the direction sought with a large enough effect; inconclusive = small, poorly fitted or top-dose-only effect, or another doubt; inactive = no such curve, though single readings can be large; an effect the other way counts as inactive or inconclusive.
SMILES,SNCA expr inhib,SNCA viab count,IP6K1 inhibitor,KDM5B inh
c1cnn(-c2ccc(-c3nc(C4CCOC4)no3)cc2)c1 (stereo unspecified),105%,?,6,32µM*
Cc1ccc(-n2ncc(C(=O)N3CCN(c4cccc(C)c4C)CC3)c2C2CCNCC2)c(C)c1,-23%,?,12,?
Cn1ncc2c(C(=O)NCC(F)F)cc(-c3cccc(F)c3)nc21,nt,nt,7,nt
Cc1ccc(-c2ncc(NC(=O)c3cccs3)cn2)cc1,73%,6%,-5,32µM*
COc1cccc(-c2cccc(C(=O)N3CCN(C(=O)c4ccccc4F)CC3)c2)c1,-17%,6%[12.5 µM],-2,nt
Cc1ccc(C(=O)NCC(=O)N2CCN(c3ccccn3)CC2)cc1,49%,5%,22,28µM*
CC(C)CNC(=O)C1(CCO)CCN(c2ncccn2)C1 (stereo unspecified),-4%,-14%,7,25µM*
Cc1cn2nc(C(=O)NCc3ccccc3F)cc2c(N2CCCC2)n1,-29%,3%,0,25µM*
COCC(=O)Nc1ccc(-c2noc([C@@H]3CCCN3Cc3ncc[nH]3)n2)cn1,47%[87.6 µM],0%[87.6 µM],6,40µM*
CC(C)(C)OC(=O)NCCCNC(=O)[C@@H]1CCCN1c1ccnc2ccnn12,nt,nt,7,nt
Cc1ccccc1C(=O)N1CCc2c(nc3cc[nH]n3c2=O)C1,-9%,10%,13,28µM*
C[S+](=O)([O-])c1cccc(-c2nccc3c(=O)cc(N4CCOCC4)oc23)c1,14%[87.6 µM],-1%[87.6 µM],-1,28µM*
CCc1ccccc1NC(=O)c1cc2c(s1)CN(C(C)C)C2,-15%,6%,5,7.1µM*
O=C(NCc1cccc(F)c1)c1ccc2nccn2c1,-3%[87.6 µM],0%[87.6 µM],12,nt
O=C(Nc1ccccc1)NC1CCN(Cc2cccc(-c3cccs3)c2)CC1,?,-7%[12.5 µM],16,nt
O=C(NCc1ccc(F)c(F)c1)c1ccc2nnc(Cc3ccc(Cl)cc3)n2c1,-11%,-23%,-11,nt
CCOc1ccc(-c2ccnc(N3CCC(NC(C)=O)CC3)n2)cc1C(=O)O,-3%,0%,-8,32µM*
Cc1nc(-c2ccccc2)n(Cc2ccccc2Cl)c(=O)c1CCO,30%,12%,17,i
Cc1cc(C)c(Nc2ncnc3c2cnn3C)c(C)c1,-3%,4%,-1,?
O=C1NCc2ccccc2CC12CCCN2Cc1ccc(O)cc1O (stereo unspecified),-28%,1%,-1,89µM*
c1ccc(-c2noc(-c3ccc(OC4CNC4)cc3)n2)cc1,10µM*,-1%,8,i
Cc1ccc(F)cc1-c1cccc(CCOc2cnc3c(ccn3CC(=O)O)c2)c1,-21%[87.6 µM],1%[87.6 µM],-19,35µM*
COC[C@@H]1CN(c2ncccn2)C[C@H]1C(=O)N1CCOCC1,6%,-11%,14,25µM*
CC1(C(=O)NCc2cccnc2)CCCc2cnc(Nc3ccccc3)nc21 (stereo unspecified),-27%[87.6 µM],-28%[87.6 µM],-1,i
Cc1ccc(C(=O)N2CCC3(CC2)CC(N(Cc2ccc(F)cc2)C2CC2)CCO3)cc1 (stereo unspecified),-7%,-5%,-16,i
SMILES,SNCA expr inhib,SNCA viab count,IP6K1 inhibitor,KDM5B inh
O=C(NCC1Cn2cccc2CN1Cc1ccccc1)c1ccncc1 (stereo unspecified),8%,-6%,-10,28µM*
Cn1ncc2c(C(=O)NCc3ccc(F)cc3F)cc(-c3ccccc3F)nc21,nt,nt,1,nt
O=C(c1ncn[nH]1)N1C[C@@H](COCC2CC2)[C@H](c2ccccn2)C1,0.79µM*,-24%,2,i
CCOc1ccccc1C(=O)NCc1nnc2ccc(-c3ccc(C)cc3)nn12,9%,-20%,-15,?
CCCCNC(=O)Cc1csc2nc(C)c(-c3cc(C)n(-c4ccc(F)cc4)n3)c(=O)n12,-2%,3%,5,28µM*
O=C(NCc1cccc(Cl)c1)c1cn2cc(-c3ccccc3)sc2n1,4%,-3%,0,nt
O=C(NCc1nnc2c(-c3nc(C4CC4)no3)cccn12)c1cccc(F)c1,5%,-2%,-5,25µM*
COCCN1CCCCCC(O)c2cc(C(=O)N(C)Cc3ccc(N4CCCCC4)cc3)ccc21 (stereo unspecified),-30%,-21%,5,7.9µM*
CC(=O)C1=CCC2C3CC=C4CC(O)CCC4(C)C3CCC12C (stereo unspecified),nt,nt,nt,i
COc1ccccc1Nc1ccnc(N2CCC(C(=O)NCCSC)CC2)n1,-10%,-14%,17,nt
O=C(NCc1ccccc1)c1csc(Nc2ccncn2)n1,9.6µM*,?,-1,nt
O=C(NCc1nnc2c(-c3nc(C4CC4)no3)cccn12)c1ccc(F)cc1Cl,4%,-4%,0,20µM*
CCOC(=O)[C@H]1[C@@H](O)C(=O)N(Cc2ccccc2)C12CCN(C(=O)OCc1ccccc1)CC2,nt,nt,5,nt
CC(NCc1ccccc1)C(=O)O (stereo unspecified),nt,nt,nt,i
CCOc1cc(/C=C(/C#N)C(=O)Nc2ccccc2C(=O)O)ccc1OC,nt,nt,nt,i
COc1ccc(-c2cc3nc4c(c(=O)n3[nH]2)CN(C(=O)Cc2ccc(NC(C)=O)cc2)CC4)cc1,8.9µM*,5%,0,14µM*
O=C(O)Cn1ccc2cc(OCCc3cccc(-c4ccccc4F)c3)cnc21,-7%[87.6 µM],-1%[87.6 µM],-12,32µM*
CC(C)(C)CC(=O)NCC(=O)N1CCN(c2ccccn2)CC1,2%,4%,4,28µM*
O=C1CCN(CC(O)Cc2ccccc2)c2ccccc2CCN1Cc1ccccc1 (stereo unspecified),-6%[25.6 µM],-26%[23.9 µM],0,nt
COc1cccc(-c2nccc3c(=O)cc(N4CCOCC4)oc23)c1,40%[87.6 µM],-7%[87.6 µM],-3,35µM*
O=C(N1CCN(c2ncccn2)CC1)C1(c2ccc(Cl)cc2)CCOCC1,?,0%,-19,i
COC[C@@H]1CN(C(=O)CN2CCOCC2)C[C@H]1c1ccncc1,-5%,9%,-5,i
Cc1noc(-c2ccn3c(CNC(=O)C(C)c4ccccc4)nnc3c2)n1 (stereo unspecified),2%,6%,21,28µM*
Cc1cc(F)ccc1NC(=O)c1ccc2c(c1)n(Cc1cccc(F)c1)c(=O)c1ccnn12,-24%,-8%,-9,i
O=C(c1cc(-c2cccc(C(F)(F)F)c2)c2nncn2n1)N1CCCC1,-14%,12%,15,50µM*
COc1ccccc1C(=O)NC1CCN(C(=O)c2ccc(-c3ccccc3OC)cc2)CC1,11%,-7%[12.5 µM],-1,nt
NS(=O)(=O)c1ccc(NC(=O)c2c(F)cccc2Cl)cc1,nt,nt,nt,i
